Experimental data reported in the supplement of paper PMC11417369.
± gives the standard deviation of the averaged measurements. Over roughly 25,000 sequences, “ln(normalized median fluorescence intensity)” has its median near 8.6; the highest 2% begin near 10. The full list was thinned out, with the highest values kept by preference.

The sequences below were run on PfAP2-EXP AP2 domain (GST-tagged) (assay: gcPBM binding intensity (ln(normalized median fluorescence intensity)); higher = stronger DNA binding).
In short: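 An Agilent 4 × 180k array carrying primer-extended double-stranded 36-bp intergenic genomic probes and negative controls received GST-tagged P. falciparum DNA-binding domains expressed in E. coli, about 25 μg on average, for 1 h. The binding buffer contained 1× PBS, 1% milk, 0.2 mg/ml BSA, 0.5% salmon testes DNA and 0.03% Triton X-100. Binding intensity is the top Masliner-normalised natural-log median intensity across replicate spots of either probe orientation, read after Alexa488 anti-GST antibody staining and a 488 nm scan.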

Row | Sequence | gcPBM binding intensity (ln)
1 | TTTTTAAAAATAACAGAAAAGAATTACAGATTTTTT [XGTACX_negctrl_site472] | 8.34 ± 0.41
2 | TACATATATATATACACACATACATATATATACGCA [CACACA_site792] | 8.45 ± 0.34
3 | ATTAAAATCATATACACACCCATATATATATATATA [CACACA_site5050] | 10.1 ± 0.34
4 | AATATATCATAATGATGTACAAGTAAAACCGTTACA [XGTACX_site4280] | 8.74 ± 0.52
5 | AGAAGGATATTATGAAGTACACATATTGTATATGGT [XGTACX_site7503] | 8.47 ± 0.35
6 | TTAAAAAAAAAACACACACACATACACATATATATA [CACACA_site3299] | 8.77 ± 0.33
7 | CACCCACCCACATACACACACATACACATATATATA [CACACA_site1722] | 9.3 ± 0.45
8 | TGATGAAAATTTTTCTGTACAAAAAGTATGAAGGTA [XGTACX_site8901] | 8.88 ± 0.38
9 | TTATAATATAAAAATAAATAAATAAATAAATAAATA [CACACA_negctrl_site1587] | 8.55 ± 0.11
10 | TTTTTTTATTATTAAAGTACTAAAAAATGAAAACTG [XGTACX_site6758] | 8.26 ± 0.18
11 | ACATATTAATTATTATGACATACATATCAGTTATTA [TGCATGCA_negctrl_site126] | 8.38 ± 0.27
12 | CATATAATAAATAATACACACATATTGTAAATATAT [CACACA_site5734] | 8.43 ± 0.44
13 | ATACTTTTAAATTGATGTACTTTATTTATAAGGTGA [XGTACX_site6746] | 8.38 ± 0.38
14 | ATATATATATATGCATGTACATATATTTGTTATATC [XGTACX_site3197] | 9.82 ± 0.45
15 | ACTTTACAATATATATGTACATATTAATAAACATAT [XGTACX_site3689] | 8.74 ± 0.42
16 | TTTAATAATATAATGTGTACTTAAAAATTTATATAT [XGTACX_site5821] | 8.29 ± 0.21
17 | TTGGCATACAGACACACACACACACCCCCACATATA [CACACA_site590] | 9.43 ± 0.61
18 | TTGGATAAAAAATATGTACACACATATAGATATCTA [CACACA_site8862] | 8.48 ± 0.31
19 | TATATAGTTTATATTTGTACATATAGACATTTATAA [XGTACX_site6414] | 8.23 ± 0.3
20 | AACATTATAAGACACACACACACATATATAAATATA [CACACA_site6622] | 8.65 ± 0.58
21 | AAAAGGATTTTTTATACACACACTAACTAATGTATA [CACACA_site2356] | 8.23 ± 0.43
22 | TTTTTTATTAAATATATATAATAATAATAATTTGTA [CACACA_negctrl_site1719] | 7.9 ± 0.37
23 | AATTGCATAATATATTCACACATTTTTAAGTGATAC [CACACA_site5679] | 8.38 ± 0.35
24 | GATATGTGTATAATATGTACATATATATATATATAT [XGTACX_site6531] | 10.2 ± 0.5

Row | Sequence | gcPBM binding intensity (ln)
25 | TCATATTATAAAAAATGTACAAGGAAAAAATATATA [XGTACX_site337] | 9.06 ± 0.58
26 | TCTTTCTATTTATAATGTACTCAAAATTATTCTATA [XGTACX_site4867] | 8.6 ± 0.36
27 | AATGAACAGACGAGCACACACACACCCATATATATA [CACACA_site1018] | 8.85 ± 0.35
28 | TGCAATTGTAAAGGCGCACACATATATATATATATA [CACACA_site4894] | 10.1 ± 0.34
29 | GTAAGAAACAGACACACACACATATATATATATATA [CACACA_site794] | 10.2 ± 0.24
30 | TATATATTTTTTTCAAGTACACATTACAGTTACATA [XGTACX_site2713] | 8.62 ± 0.38
31 | ATATATTTATTATTAGGTACACATATATATATATAT [XGTACX_site5045] | 10.2 ± 0.54
32 | GTATTCTACAGACACATACACACATATATATATATA [CACACA_site3427] | 10.1 ± 0.22
33 | TACATACACAGACACACACACATATATATATATATA [CACACA_site3557] | 10.2 ± 0.2
34 | TTTCTTTTACATATTTGTACATATATAAATTTATAT [XGTACX_site1787] | 8.91 ± 0.35
35 | ACAATAAAATATGGCACACATATATATATATATTTA [CACACA_site3] | 8.43 ± 0.34
36 | TCGTCACTTTAATATTGTACATATATATATATATAT [XGTACX_site8046] | 10.3 ± 0.13
37 | ATATATATATATATATGTACATATTTTTGTTTGATG [XGTACX_site51] | 10.2 ± 0.81
38 | AAATAATAAATATATCGTACAAATATCATATATAAA [XGTACX_site2771] | 8.32 ± 0.38
39 | TAGATACATACACGCACACACATATATATATATATA [CACACA_site12] | 10.2 ± 0.29
40 | CATATATAATAATATTGTACATATATAATAATAATA [XGTACX_site3338] | 8.4 ± 0.35
41 | TTTATATTTATATATACACACATATACATCCTATTT [CACACA_site3079] | 8.54 ± 0.31
42 | GAATAATCTAGAAACACACAAACACGACAAAAGAAA [CACACA_site4135] | 8.93 ± 0.55
43 | AATATAACTTAGAATTGTACATAAAAAAAAATATAT [XGTACX_site3313] | 8.68 ± 0.35
44 | TAACATATTTTTAATACACACTTAAAAAAGTACTTA [CACACA_site4875] | 8.31 ± 0.34
45 | TCTGTGTTTTTGGGTACACACAAATAGCTTGTATAT [CACACA_site4002] | 8.72 ± 0.19
46 | TTATAAAAAAAAAAAAAAAATATATATATATATATA [XGTACX_negctrl_site592] | 10.3 ± 0.13
47 | TATATATATATATGTTGTACATATTTAAATGTTTAT [XGTACX_site5437] | 10.2 ± 0.2
48 | AGAATCACCAAATATGTACACACCTTAACATGTTTA [CACACA_site2068] | 9.01 ± 0.46

Row | Sequence | gcPBM binding intensity (ln)
49 | ATGTAAATACATATATGTACACAAATATATATATAT [XGTACX_site3537] | 9.8 ± 0.35
50 | TGTGCTATATTCATATGTACATATAATTATTATATA [XGTACX_site3549] | 8.86 ± 0.028
51 | AACTTACTTGGACATACACACATATAGATTTATATA [CACACA_site7412] | 8.84 ± 0.3
52 | TATGTAACAAAAAAAAGTACACATATATATAGTGTA [XGTACX_site7772] | 8.52 ± 0.39
53 | TATTTTTTTTTTTTTTTTTTTTTAAAACATATCAAT [CACACA_negctrl_site925] | 7.95 ± 0.64
54 | CATATAAATAAATATACATGCATACATACATATATA [TGCATGCA_site713] | 8.51 ± 0.23
55 | TAATATAACAAAAAAATAAAATAAAATAAAAAATAA [CACACA_negctrl_site109] | 8.4 ± 0.41
56 | TTTTATACATAAATGTGTACGTATATATAATGAATT [XGTACX_site2762] | 8.59 ± 0.32
57 | TAATATTTATTCTATTGTACATAAAATATATATATA [XGTACX_site7132] | 9.225 ± 0.078
58 | GGGGGGAGGGTGAATACACACGTAATAATCATAAAC [CACACA_site8502] | 10.6 ± 0.22
59 | TTTTTTTTTTTTTTTACACACAAATGTATACTATAT [CACACA_site1787] | 8.46 ± 0.43
60 | CCATTCAAATTTCGCACACACATACAAAAAAAAAAA [CACACA_site3093] | 8.59 ± 0.42
61 | TTAGCAACTATTACTACACACATTTGTATTTAATTT [CACACA_site4961] | 8.49 ± 0.35
62 | TTTATTATCTTATTCACACACATATATAAATATGTA [CACACA_site7369] | 8.58 ± 0.4
63 | ACATATAATATATATATATATATATATATATATAAT [GTGCAC_negctrl_site648] | 8.66 ± 0.18
64 | AAAAAAAACGGACACACACACATACAAAATATATAT [CACACA_site4910] | 8.7 ± 0.38
65 | AAAACAAAATAGGGAACACACACATGTCAATATATA [CACACA_site8834] | 8.88 ± 0.41
66 | AACAGACATAGACACACACACATATATTTATTTATA [CACACA_site7571] | 8.64 ± 0.4
67 | ATTTTTTTTTTTAATACACACAATTTTGATGAAGCA [CACACA_site3157] | 8.26 ± 0.41
68 | AATGGGTAAACATACACACACACATATATATATATA [CACACA_site1991] | 10.1 ± 0.33
69 | TTTCTATTACGAACGTGTACATACATTATTCTTAAA [XGTACX_site5816] | 8.88 ± 0.26
70 | TCATTCCATACTTTAACACACAAATATATTTAATCC [CACACA_site145] | 8.76 ± 0.53
71 | GCAAATATGTTGATATGTACATATATATATATATAT [XGTACX_site445] | 10.2 ± 0.45
72 | TAAAAAAAAATAAAAAGTACATATATATATATATAT [XGTACX_site1155] | 10.3 ± 0.46

Row | Sequence | gcPBM binding intensity (ln)
73 | ATATATATATATTTATGTACATATATTTTTTTTTTT [XGTACX_site8558] | 9.73 ± 0.28
74 | AAATAAATAATTTAATGTACATATATAATATATATA [XGTACX_site1831] | 8.5 ± 0.11
75 | TATATATATATATACACACACACACCCATATATATA [CACACA_site2538] | 10.2 ± 0.24
76 | AGTAGCATATTCTATTGTACATATATATATATATAT [XGTACX_site2980] | 10.2 ± 0.56
77 | TACATAAATTTTAATACATGCAAATAAAATATATAA [TGCATGCA_site131] | 8.88 ± 0.4
78 | TATATAATTATAAGAACACACATATATATATATATA [CACACA_site2472] | 10.2 ± 0.2
79 | AAAAAATGGATGATCACACACTTCATAAAAATTGCA [CACACA_site5256] | 8.46 ± 0.49
80 | TGAAAAATGTAATGCTCACACATATATATATATATA [CACACA_site5213] | 10.2 ± 0.32
81 | TCCACACAATTTATAACATGCAAAAAGGCAATAATA [TGCATGCA_site773] | 8.69 ± 0.42
82 | AAAAAAAAAAAAAAATGTACATATATATAAATAAAA [XGTACX_site5574] | 8.51 ± 0.45
83 | ATAAAAAAAAGACACACACACATATATATATATATA [CACACA_site3073] | 10 ± 0.33
84 | TCAATTTTACTTGTTTGTACATAAAATAATAAGGTT [XGTACX_site3732] | 8.44 ± 0.47
85 | TATATATATATATATATACACACTTGTGCAGAATAT [CACACA_site2216] | 10.2 ± 0.41
86 | ATTTTATTTATATACACACACATATATATATTATAT [CACACA_site822] | 8.77 ± 0.44
87 | TTAAGATCCTAAAAAACACACAATTGTGAATAATAA [CACACA_site3872] | 8.69 ± 0.53
88 | TCATATGTTAAATGATGTACATTTAATATAAATAAA [XGTACX_site900] | 8.38 ± 0.15
89 | TATTTATATAGACACACACACATATATTTATATTTT [CACACA_site7240] | 8.52 ± 0.45
90 | TATAATCATATATACACACACATATATATATATATA [CACACA_site2168] | 10.2 ± 0.43
91 | ATTCTACCACGCGATATACACACTTGTAGACATCTT [CACACA_site188] | 8.97 ± 0.49
92 | AAAAATATAATATAATGTACACAAAAAAAAAAAATC [XGTACX_site1427] | 8.73 ± 0.49
93 | AACTTACTCTTTACAAGTACGTAAAAGAAATAGAAA [XGTACX_site1782] | 8.51 ± 0.41
94 | AATAAAAAAAAAATAAATTTAATAATAATAATAAAA [CACACA_negctrl_site569] | 8.23 ± 0.33
95 | ATATTTATGAAGTTCACACATATATATATATATATA [CACACA_site5954] | 10.3 ± 0.52
96 | CAAAATAAAAAATTCACACACATATATATATATATA [CACACA_site2088] | 10.2 ± 0.38
